Compound activity (PubChem)
Sampled rows, rich in hits. Any-hit rate of the full collection: about 11%.
HEK293 tox – Cytotoxic Profiling in HEK 293 Cell Line of Diverse Libraries Using Quantitative High-Throughput Screening | HEK 293 viability, ATP luminescence (CellTiter-Glo), 48-72 h | Potency, µM (doses to about 115 µM), most hits filed as inhibitors | 94,000 compounds, 6.6% hits | AID 1345083, 2018; further: nearly all actives have a fitted effect of over 60% in size
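Cytotoxicity was scored by loss of ATP-coupled luminescence (CellTiter-Glo) in HEK 293 cells. Compound treatment ran 48 or 72 hr at 37 degree Celsius, 5% CO2, 95% humidity.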
FLuc inh – Firefly luciferase inhibition profiling of diverse chemical library using quantitative high-throughput screening. purified P. pyralis luciferase, luminescence, biochemical. Luciferin 4-monooxygenase (Photinus pyralis), P08659. 76,000 compounds, 2.5% hits. Potency, µM (top dose mostly 115 µM), hits mostly inhibitors; further: nearly all actives have a fitted effect of over 65% in size
Target sequence (P08659 whole entry, looked up): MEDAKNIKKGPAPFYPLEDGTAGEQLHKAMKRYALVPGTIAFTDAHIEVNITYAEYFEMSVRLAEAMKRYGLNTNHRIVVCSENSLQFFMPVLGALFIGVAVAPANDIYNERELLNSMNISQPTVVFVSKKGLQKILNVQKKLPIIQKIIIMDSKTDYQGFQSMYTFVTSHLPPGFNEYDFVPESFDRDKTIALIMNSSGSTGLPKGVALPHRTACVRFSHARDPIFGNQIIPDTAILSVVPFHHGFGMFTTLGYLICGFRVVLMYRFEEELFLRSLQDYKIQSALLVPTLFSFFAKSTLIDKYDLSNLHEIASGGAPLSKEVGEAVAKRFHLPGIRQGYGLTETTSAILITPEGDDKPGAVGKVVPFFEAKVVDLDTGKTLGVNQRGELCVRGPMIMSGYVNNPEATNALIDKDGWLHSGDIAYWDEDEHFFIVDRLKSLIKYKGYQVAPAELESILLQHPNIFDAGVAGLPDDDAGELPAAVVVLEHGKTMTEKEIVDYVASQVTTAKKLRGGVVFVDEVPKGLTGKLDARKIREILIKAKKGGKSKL
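Purified P. pyralis luciferase (10nM final) in 50mM Tris acetate pH 7.5, 10mM Mg acetate, 0.01% Tween-20, 0.05% BSA with 10uM D-luciferin and 10uM ATP. Compounds titrated qHTS. Luminescence imaged on CCD.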
3T3 cytotox – Cytotoxic Profiling in NIH 3T3 Cell Line of Diverse Libraries Using Quantitative High-Throughput Screening | NIH 3T3 viability, CellTiter-Glo ATP luminescence, 48-72 h | Potency, µM (titrated, usually from 96.7 µM), actives largely listed as inhibitors | 94,000 compounds, 4.3% hits | AID 1345082, 2018; further: nearly all actives have a fitted effect of over 55% in size
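First NIH 3T3 cells are plated at 400 cells/well; next compound is pinned in; then plates incubate 48 or 72 hr at 37 °C; finally CellTiter-Glo is added and luminescence read after 10 min.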
hNpr1 antagonist – Natriuretic polypeptide receptor (hNpr1) antagonism - Primary qHTS. HEK293 hNpr1 GloSensor cGMP, ANP-stimulated luminescence. AID 1347048, 2019. Atrial natriuretic peptide receptor 1 (Homo sapiens), P16066. Potency, µM (top dose mostly 46.3 µM), actives largely listed as inhibitors. 76,000 compounds, 1.6% hits; calls by dose curve; further: nearly all actives have a fitted effect of over 60% in size
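HEK293 cells stably expressing human Npr1 and cGMP GloSensor pGS-40F, loaded 2 h with 2% GloSensor reagent, given compound 30 min at room temperature. Luminescence read before and 20 min after 0.1 nM hNppA.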
Npr1 antag conf – Natriuretic polypeptide receptor (hNpr1) antagonism - Confirmation | shares compounds with hNpr1 antagonist | HEK293 hNpr1 cGMP GloSensor luminescence, ANP-stimulated | Potency, µM (doses to about 57.6 µM), usual class: inhibitors | 1,400 compounds, 76% hits; calls by dose curve; further: nearly all actives have a fitted effect of over 70% in size
NPR2 antag – Natriuretic polypeptide receptor (hNpr2) antagonism - Subtype selectivity assay | shares compounds with hNpr1 antagonist | HEK293 hNpr2 GloSensor cGMP luminescence, CNP-stimulated | Potency, µM (top dose mostly 57.6 µM), hits mostly inhibitors | 1,400 compounds, 67% hits | AID 1347046, 2019; calls by dose curve; further: nearly all actives have a fitted effect of over 70% in size
FLuc inh counter – Natriuretic polypeptide receptor (hNpr1) antagonism - Confirmation firefly luciferase (FLuc) inhibition counterscreen; 1,400 compounds, 0.7% hits; Potency, µM (titrated, usually from 57.6 µM), hits mostly inhibitors; shares compounds with hNpr1 antagonist; purified FLuc enzyme, luminescence, Km substrate; further: series mostly up to about 58 µM
GloSensor ctrl – Natriuretic polypeptide receptor (hNpr1) antagonism - Counterscreen GloSensor control cell line; HEK293 GloSensor cGMP, SNP-stimulated, luminescence; shares compounds with hNpr1 antagonist; Potency, µM (highest dose often 57.6 µM), usual class: inhibitors; AID 1347051, 2019; 1,400 compounds, 69% hits; calls by dose curve; further: nearly all actives have a fitted effect of over 70% in size
Each line names hits and unclear results; the compound was inactive in the other large screens (follow-up assays come after a bar, where shown). Unless noted, the call rests on the fitted dose curve; in most records, active means well fitted curve in the direction sought with a large enough effect; inconclusive means small, poorly fitted or top-dose-only effect, or another doubt; inactive means no such curve, though single readings can be large; an effect the other way counts as inactive or inconclusive.

CC(=O)NCCNC(=O)[C@@H]1Cc2cn(Cc3c(C)noc3C)c3cccc(c23)[C@H](CC(C)C)N1	HEK293 tox inconclusive
Fc1cccc(-c2cnc(Nc3cccnc3)c3c2CCO3)c1	HEK293 tox inconclusive, 3T3 cytotox inconclusive
COc1ccc(OC)c(S(=O)(=O)N[C@H]2CO[C@H]3[C@@H]2OC[C@H]3OC(=O)Nc2cccc(C(C)=O)c2)c1	none
O=S(=O)(N[C@H]1[C@H](O)[C@H](O)C[C@@H]1c1ccccc1)c1ccc(C(F)(F)F)cc1	none
COCc1ncc(CN2CC[C@@H](c3ccc4ccccc4c3)[C@H](O)C2)cn1	none
O=C1Nc2ccccc2CC12CCN(Cc1ccc(OC(F)(F)F)cc1)CC2	HEK293 tox inconclusive, 3T3 cytotox inconclusive
O=C(Nc1ccc(Cl)cc1Cl)c1ccc2cc[nH]c2n1	none (no result: FLuc inh, hNpr1 antagonist) | Npr1 antag conf 1.7µM | NPR2 antag 2.7µM | FLuc inh counter 0.15µM | GloSensor ctrl 2.4µM
CN(Cc1ccc2nccnc2c1)C(=O)c1cc(COc2ccc(F)cc2F)on1	HEK293 tox inconclusive, FLuc inh inconclusive, 3T3 cytotox inconclusive
O=C(N1CCOCC2(C1)CN([S+](=O)([O-])c1ccccc1)C2)C1(c2ccccc2)CC1	HEK293 tox inconclusive
COc1ccc(NC(=O)O[C@@H]2CO[C@H]3[C@@H]2OC[C@@H]3NC(=S)Nc2ccc(Cl)cc2)cc1	HEK293 tox 45µM, 3T3 cytotox inconclusive, hNpr1 antagonist 13µM | Npr1 antag conf 24µM | NPR2 antag inconclusive | FLuc inh counter inactive | GloSensor ctrl 24µM
CN(Cc1ccc(F)cc1)c1ccc2ncc(Nc3ccnc(N4CCOCC4)c3)n2n1	HEK293 tox inconclusive, 3T3 cytotox inconclusive, hNpr1 antagonist 10µM | Npr1 antag conf 25µM | NPR2 antag 15.7µM | FLuc inh counter inactive | GloSensor ctrl 17.7µM
O=C1NC2(CCN(C(=O)c3cccnc3)CC2)Oc2ccccc21	none
COC(=O)c1cccc(NC(=S)N[C@@H]2C=C[C@@H](c3c(C)nn(-c4ccc(F)cc4)c3C)C2)c1	HEK293 tox 32µM, 3T3 cytotox inconclusive, hNpr1 antagonist inconclusive | Npr1 antag conf 22µM | NPR2 antag inconclusive | FLuc inh counter inactive | GloSensor ctrl 22µM
CC(=O)NCC1CN(S(=O)(=O)c2cccnc2)CC12CCCCC2 (centres undefined)	none (no result: FLuc inh, hNpr1 antagonist)
CCN1CCC(OCCCNC(=O)CCC[C@H]2NC[C@@H]3C[C@H]2CN(Cc2ccccc2)C3)CC1	none
O=C(C1CCCN1C(=O)c1cccc(Cl)c1)N1CCC(N2Cc3ccccc3C2=O)CC1 (centres undefined)	HEK293 tox inconclusive (no result: FLuc inh, hNpr1 antagonist)
CCNC(=O)Cc1c[nH]c2ncc(-c3ccccc3C)cc12	HEK293 tox inconclusive, 3T3 cytotox inconclusive, hNpr1 antagonist 18µM | Npr1 antag conf 31µM | NPR2 antag 31µM | FLuc inh counter inactive | GloSensor ctrl 28µM
CN(C(=O)c1csc(Cc2ccccc2)n1)C1CCCN(CCc2ccccc2)C1 (centres undefined)	HEK293 tox inconclusive
CN1c2cc(C(=O)N3CCN(c4ccccc4F)CC3)ccc2C(=O)N2CCCC21 (centres undefined)	none
CC(=O)c1ccc(N2CCN(C(=O)c3cc4n(n3)CC(c3ccc(Cl)cc3)OC4)CC2)cc1 (centres undefined)	HEK293 tox inconclusive, 3T3 cytotox inconclusive, hNpr1 antagonist 11µM | Npr1 antag conf 22µM | NPR2 antag 24µM | FLuc inh counter inactive | GloSensor ctrl 24µM
COc1cccc(CN2CCN(c3nc4c(s3)c(C)nn4C)CC2=O)c1	HEK293 tox inconclusive, 3T3 cytotox inconclusive, hNpr1 antagonist inconclusive | Npr1 antag conf inconclusive | NPR2 antag inconclusive | FLuc inh counter inactive | GloSensor ctrl inconclusive
CC1(C)[C@H](Cc2cc(-c3ccc(F)cc3)on2)C[C@@H]1NS(C)(=O)=O	HEK293 tox 71µM, FLuc inh inconclusive, 3T3 cytotox inconclusive, hNpr1 antagonist inconclusive | Npr1 antag conf 40µM | NPR2 antag 40µM | FLuc inh counter inactive | GloSensor ctrl 35µM
Cc1ccc(CCNC(=O)c2nnn3c2COC(c2ccc(Cl)cc2)C3)cc1 (centres undefined)	none
Cc1ccc(-c2cc3c(=O)n(CCNC(=O)c4ccoc4)ccn3n2)c(C)c1	HEK293 tox inconclusive, FLuc inh inconclusive, 3T3 cytotox inconclusive
CCC(C)NC(=O)C(NC(=O)c1ccc(C)cc1)C1CCN(C(=O)c2ccccc2C)CC1 (centres undefined)	none
CCc1nc2c(c(-c3ccc(O)cc3)n1)CCN(Cc1ccc(C)cc1)CC2	HEK293 tox inconclusive, 3T3 cytotox inconclusive
COC(=O)c1cccc(NC(=S)N[C@H]2CO[C@H]3[C@@H]2OC[C@@H]3n2cc(-c3ccccc3)nn2)c1	HEK293 tox inconclusive, 3T3 cytotox inconclusive, hNpr1 antagonist 11.2µM | Npr1 antag conf 12.2µM | NPR2 antag 17.2µM | FLuc inh counter inactive | GloSensor ctrl 12.2µM
O=C(Nc1ccc(Oc2ccccc2)cc1)O[C@@H]1CO[C@H]2[C@@H]1OC[C@@H]2n1nnnc1SC1CCCC1	HEK293 tox 25µM, 3T3 cytotox inconclusive, hNpr1 antagonist 10µM | Npr1 antag conf 17µM | NPR2 antag 17µM | FLuc inh counter inactive | GloSensor ctrl 14µM
CCCN(C)c1nccnc1OC1CCN(C(=O)CC)C1 (centres undefined)	none
O=C(Nc1ccc(Cl)cc1)c1cc2n(n1)CC(c1ccc(Cl)cc1)OC2 (centres undefined)	HEK293 tox inconclusive, 3T3 cytotox inconclusive, hNpr1 antagonist 11µM | Npr1 antag conf 24µM | NPR2 antag inconclusive | FLuc inh counter inactive | GloSensor ctrl 27µM
O=C1NC(=NC2CCCCC2)C2(CCCN(CC3CC3)C2)N1c1cccnc1 (centres undefined)	3T3 cytotox inconclusive (no result: FLuc inh, hNpr1 antagonist)
CC(=O)N1CCc2cc(S(=O)(=O)CCC(=O)N3CCC(CCOc4ccccc4)C3)ccc21 (centres undefined)	hNpr1 antagonist 10µM | Npr1 antag conf 27µM | NPR2 antag inconclusive | FLuc inh counter inactive | GloSensor ctrl inconclusive
